Measured values from PubChem BioAssay (EPA / NIEHS).
Calls of active or inactive are those of the source. Rule for the calls: active = hit-call score of the fitted dose curve at least 0.9, where 1 is the maximum; inactive = score below 0.9.

read-out: Intercellular Adhesion Molecule 1 (ICAM1), ICAM1 (gene 3383); assay: LTEA_HepaRG_ICAM1: Life Technologies and Expression Analysis (LTEA) Assay for Intercellular Adhesion Molecule 1 (ICAM1) using HepaRG (AID 2283507); settings: mRNA level, 48 h; actives raise or lower the signal
Description: LTEA_HepaRG is a cell based, multiplexed-readout assay that uses HepaRG, a human liver cell line, with measurements taken at 48 hours after chemical dosing on a 96-well plate.LTEA_HepaRG_ICAM1 is one of 102 assay component(s) measured in the LTEA HepaRG cell culture assay. It is a marker of Fibrosis.Data from the assay component LTEA_HepaRG_ICAM1 was analyzed into 1 endpoint. This assay endpoint, LTEA_HepaRG_ICAM1, was analyzed with bidirectional fitting relative to DMSO as the negative control and baseline of activity. Using a type of inducible reporter, measures of mRNA induction for gain or loss-of-signal activity can be used to understand regulation of transcription factor activity. To generalize the intended target to other relatable targets, this assay endpoint is annotated to the cell adhesion molecules intended target family, where the subfamily is Immunoglobulin CAM.
A total of 1060 chemcials from the ToxCast library were tested in eight-point concentration-response experiments. Cell culture and cytotoxicity assays were conducted at Thermo Fisher Scientific's Custom Services facility (Madison, WI). A single lot of human HepaRG cells (Thermo Fisher Scientific, Frederick, MD) was used for the cell culture experiments. 96-well format collagen type I coated plates of human HepaRG cells were prepared using established methods. Briefly, cryopreserved HepaRG cells were thawed, plated at a density of approximately 100,000 cells/well in HepaRG Thaw, Plate, and General Purpose media (HPRG770, Thermo Fisher Scientific), and incubated for 48 hours. 0.5% DMSO was selected as vehicle control to balance the requisite need of DMSO in HepaRG cultures to maintain differentiation (for example, baseline metabolism, proportions of hepatocytes vs. cholangiocytes), while enabling further hepatic receptor pathway activation (for example, PXR and CAR) in response to chemical exposure. 48 hours after plating, the culture medium was replaced with HepaRG Serum-Free Incudtion Media. Cells were exposed to each test chemical in duplicate and maintained in CO2 incubators for another 48 hours. Chemical plates were thawed to room temperature and 200x concentrations of treatment groups were prepared. 8-point conentration-reponse curves were made with the highest exposure at 100 uM, followed by half-log dilutions, all in 0.5% DMSO. Each test plate contained variouse controls, induction positive controls (1mM phenobarbital), cytotoxicity positive controls ([…] aflatoxin B1), vehicle controls (0.5% DMSO), and total lysis controls (0.5% DMSO). Cell morphology images were taken using an Essen IncuCyte FLR automated microscope, with six 96-well plates imaged in about 24 minutes. Images were captured and exported and JPEG files. Spent culture media was transfered to black-well plates for the LDH assay, and remaining media was sorted at -80 C for later use. Cells were treated with RLT buffer and frozen until shipped for gene expression analysis. Total RNA was isolated from the cell suspension in 75 uL of Buffer RLT (Qiagen, Germantown, MD 20874) by Quintiles/Expression Analysis (Durham, NC) using a custom isolation procedure. Total RNA from each plate well was transferred to a preamplification plate. Fluidigm's 96.96 Dynamic ArrayTM (Fluidigm, Amsterdam, the Netherlands) technology was used for gene expression analyses by quantitative reverse transcription polymerase chain reaction (qRT-PCR, performed by Quintiles/Expression Analysis, Durham, NC)89. Standard TaqManTM Assays (Applied Biosystems/ThermoFisher Scientific, Foster City, CA) were used to assess the expression of 93 genes selected based on their selectivity and sensitivity to important hepatic receptors known to be modulated by environmental chemicals; importance in human hepatocyte functionality; and hepatotoxicity. […]

| Compound | outcome | AC50 |
| --- | --- | --- |
| CCC(C)(C)c1ccc(O)cc1 | inactive | – |
| CSC(C)(C)C=NO | inactive | – |
| CC(C)(C)c1ccc(O)cc1 | inactive | – |
| ClC1=C(Cl)C2(Cl)C3C(Cl)C(Cl)CC3C1(Cl)C2(Cl)Cl (stereo not given) | inactive | – |
| CCOP(=S)(Oc1ccc([N+](=O)[O-])cc1)c1ccccc1 (stereo not given) | inactive | – |
| c1ccc(OP(Oc2ccccc2)Oc2ccccc2)cc1 | inactive | – |
| OCC1CO1 (stereo not given) | inactive | – |
| CCCCN(CCCC)SN(C)C(=O)Oc1cccc2c1OC(C)(C)C2 | inactive | – |
| c1nc[nH]n1 | – | 112 nM (active) |
| CC(Cc1ccc(OCC(=O)O)cc1)NCC(O)c1csc(C(F)(F)F)n1 (stereo not given) | inactive | – |
| Cc1ccc(N)cc1N | inactive | – |
| CC(Cl)(Cl)C(=O)O | inactive | – |
| COCCOCCO | inactive | – |
| Nc1ccc2ccccc2c1 | inactive | – |
| CCOS(=O)(=O)OCC | inactive | – |
| Cc1ccc(O)cc1C | inactive | – |
| c1cc2c3c(cccc3c1)CC2 | inactive | – |
| CCCCN(CCCC)N=O | inactive | – |
| CCOP(=S)(OCC)SCSCC | inactive | – |
| CCOc1ccc(C(C)(C)COCc2cccc(Oc3ccccc3)c2)cc1 | inactive | – |

| Compound | outcome | AC50 |
| --- | --- | --- |
| Cc1cccc(N)c1 | inactive | – |
| ClC(Cl)(Cl)c1ccccc1 | inactive | – |
| CCN(CC)c1ccccc1 | inactive | – |
| CC(C)(C)OOC(C)(C)C | inactive | – |
| Cc1ccc([N+](=O)[O-])cc1C | inactive | – |
| CCC1(c2ccccc2)C(=O)N=C(O)NC1=O (stereo not given) | inactive | – |
| O=[N+]([O-])c1ccccc1 | inactive | – |
| Nc1ccc(Cl)cc1 | inactive | – |
| CCCN(CCC)c1c([N+](=O)[O-])cc(C(C)C)cc1[N+](=O)[O-] | inactive | – |
| c1ccc2c(c1)Nc1ccccc1S2 | inactive | – |
| ClC(Cl)c1ccccc1 | inactive | – |
| CCCCc1ccccc1 | inactive | – |
| O=P(Oc1ccccc1)(Oc1ccccc1)Oc1ccccc1 | inactive | – |
| CCOC(=O)c1ccccc1C(=O)OCC | inactive | – |
| CN(C)C(=O)Cl | inactive | – |
| CCNc1nc(Cl)nc(NC(C)(C)C)n1 | inactive | – |
| O=[N+]([O-])c1ccc(Cl)c(Cl)c1 | inactive | – |
| Nc1cc2c3c(c1)C(c1ccccc1)=N[C@@H](NC(=O)c1cccnc1)C(=O)N3CC2 | inactive | – |
| O=C(O)C1C(C(=O)O)C2(Cl)C(Cl)=C(Cl)C1(Cl)C2(Cl)Cl (stereo not given) | inactive | – |
| O=C(O)C(Cl)Cl | inactive | – |
